Assay outcomes: PubChem, National Center for Advancing Translational Sciences (NCATS)
FMDV antiviral: High Throughput Screening for Foot and Mouth Disease Virus Antivirals. 410,000 compounds, 1.2% hits. FMDV antiviral cell-based qHTS. Potency, µM (titrated, usually from 57.9 µM), without a hit: top-dose activity change, negative = inhibition, actives largely listed as inhibitors; calls by dose curve; tested in HEK293T cells; further: read-out not given here; potency means the concentration at half of the fitted maximal effect; nearly all actives have a fitted effect of over 45% in size
VACV mCherry inh: qHTS for Stage-Specific Inhibitors of Vaccinia Orthopoxvirus: mCherry Reporter Primary qHTS; 310,000 compounds, 0.63% hits; Vaccinia virus mCherry reporter infection, fluorescence; Potency, µM (top dose mostly 36.5 µM), without a hit: at the top dose activity change, negative = inhibition, most hits filed as inhibitors; calls by dose curve; tested in A549 cells; further: potency means the concentration at half of the fitted maximal effect; nearly all actives have a fitted effect of over 35% in size
HCV inh: qHTS Assay for Inhibitors of Hepatitis C Virus (HCV); Huh7.5.1 HCVcc-Cre infection, luciferase reporter, 44 h; Potency, µM (doses to about 41.8 µM), without a hit: top-dose activity change, negative = inhibition, usual class: inhibitors; 340,000 compounds, 3.4% hits; AID 651820, 2012; active means well fitted inhibition curve with a large enough effect; inconclusive means small, poorly fitted or top-dose-only effect, or another doubt; inactive means no such curve, though single readings can be large or run the other way; further: potency means the concentration at half of the fitted maximal effect
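Reporter virus HCVcc-Cre (~0.5 moi) infects cells exposed to compound; seeding density 1,000 cells/well with 4 h settling beforehand. Luminescence, 15 sec read, taken 44 h post-infection following a 15 min RT substrate incubation.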
HCMV antiviral: qHTS Assay for inhibitors of the human cytomegalovirus (HCMV); HFF cells, HCMV-luciferase reporter, 72 h; active compounds read low; activity change, negative = inhibition, % at 57.5 µM; 410,000 compounds, 4.5% hits; AID 1259415, 2018; in the data active means activity change below about -60%; inconclusive means no clear call, values can overlap the other calls; inactive means above about -39%
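Two-dose cell screen: HFF monolayers treated with compounds and infected with luciferase-expressing HCMV at 1 PFU/cell, 72 h at 37C, then lysed for luciferase measurement.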
Vaccinia Venus: qHTS for Stage-Specific Inhibitors of Vaccinia Orthopoxvirus: Venus Reporter Primary qHTS; Vaccinia virus Venus reporter expression, fluorescence; Potency, µM (top dose mostly 36.5 µM), without a hit: top-dose activity change, negative = inhibition, actives largely listed as inhibitors; 330,000 compounds, 0.46% hits; calls by dose curve; tested in A549 cells; further: potency means the concentration at half of the fitted maximal effect; nearly all actives have a fitted effect of over 30% in size
Active calls of the source: *; i = inactive; u = inconclusive; x = no result shown; ! = not active in a repeat. In the library only some 7.3% were active in any assay of this set; here they are far more common. On the % scale 0 is the no-effect control and ±100 the full control effect.

SMILES | FMDV antiviral | VACV mCherry inh | HCV inh | HCMV antiviral | Vaccinia Venus
CCCN1C2CCCC1CC(NC(=O)c1ccccc1OC)C2 (stereo unspecified) | -8% | i | 1% | 66 | -21%
COc1ccc(C(=O)c2cc(C(C)=O)c(Nc3ccccc3)s2)cc1 | 0% | -9% | 3.2µM* | -34 | u
COc1ccc(NC(=O)Cn2nnc(C(=O)NCCc3ccccc3)c2N)cc1 | 5% | -9% | -6% | -64*! | 7%
Cc1ccc(CNC(=O)CCN2C(=O)C(C)Oc3ccc(C)cc32)cc1 (stereo unspecified) | -8% | -3% | x | -3 | -8%
COc1ccccc1[C@]1(C)ON(c2ccccc2C(F)(F)F)C1=O | u | u | u | -1 | u
Cc1ccccc1NC(=O)Cn1nc(-c2ccc(F)cc2)c2cnc3ccccc3c21 | 9% | 9% | x | 24 | 12%
CCOc1ccc(NC(=O)c2sc3nc(-c4ccc(OC)cc4)cn3c2C)cc1 | 17% | -19% | x | 40 | -23%
CCN1CCc2c(sc(NC(=O)c3cc4ccccc4cc3OC)c2C(N)=O)C1 | -8% | 14µM* | 8.9µM* | -113* | u
CCOc1cc(/C=N/Nc2cc(C)nc(-n3nc(C)cc3C)n2)ccc1O | u | x | u | -78* | x
COc1ccc(Cn2c(=N)c(C(=O)NCC3CCCO3)cc3c(=O)n4ccccc4nc32)cc1 (stereo unspecified) | -14% | 5% | -33% | 7 | -5%
Oc1ccc(C=NNc2ccccn2)c(O)c1 | 11% | u | u | -99* | u
CC1CCN(c2nc3ccc(C(=O)N4CCN(Cc5ccc6c(c5)OCO6)CC4)cc3s2)CC1 | -14% | u | 3.2µM* | u | u
O=C1c2cccc3c(N4CCCCC4)ccc(c23)C(=O)N1CCO | 6% | -2% | u | 17 | 10%
c1ccc2c(c1)ncn2CCn1cnc2ccccc21 | -5% | x | 13% | -18 | x
O=C(Cc1nc(=O)c2ccccc2s1)Nc1ccccc1 | 64% | x | -2% | -106* | x
C=CCNCCCCOc1ccccc1-c1ccccc1 | 1% | -9% | u | -30 | -21%
CC(CCCN(C)C)C(Cc1ccccc1)c1ccccc1 (stereo unspecified) | -17% | -24% | u | -78* | -16%
COc1ccc(C(=O)C2CCN(C(=O)c3ccc(F)cc3)CC2)cc1 | -29% | i | 25µM* | u | -1%
C/C(=N\NC(=O)c1ccccc1OCc1ccc(F)cc1)c1ccccn1 | -22% | x | 2.8µM* | -102* | x
CCCNS(=O)(=O)/C=C/c1ccccc1 | 52% | -9% | 21% | 42 | -13%
COc1ccccc1CCNC(=O)c1ccc(-c2nc(CSc3ccc(C)cc3)c(C)o2)cc1 | u | -16% | x | -7 | -4%
CCOC(=O)c1cnc2ccc(Cl)cc2c1Nc1ccc(OCC)cc1 | -18% | -7% | x | 19 | -9%
Clc1ccccc1Cn1cccc1C1=NC(Cc2ccccc2)CO1 (stereo unspecified) | -25% | -6% | x | -9 | 1%
COc1cc2c(cc1[N+](=O)[O-])-c1ccccc1C2 | 19% | -1% | -9% | -75* | -2%
CCOC(=O)C1CCN(C(=O)COc2ccc(Cl)cc2)CC1 | -1% | -13% | 5% | -3 | -9%
COc1ccc(NC(=O)N(C)[C@H]2C[C@H]3c4[nH]c5ccc(-c6ccc7c(c6)OCO7)cc5c4CCN3C[C@H]2[C@H](C)O)cc1 | -30% | u | x | -1 | u
O=C(Nc1cccc(F)c1)c1ccc2oc(=O)n(Cc3ccccc3)c2c1 | u | -17% | x | -68* | -12%
COc1ccc(-c2[nH]c(-c3ccccc3)nc2SCC(=O)Nc2nccs2)cc1 | -30% | i | 14µM* | u | -22%
COc1ccc(OC)c(N(CC(=O)NCC2CCCO2)S(=O)(=O)c2ccccc2)c1 (stereo unspecified) | 21% | -13% | 18% | -63* | -4%
O=[N+]([O-])c1ccc(COc2cccc(CO)c2)cc1 | x | x | x | 51 | x
